Measurements published in the supplement of paper PMC7866885, “A novel bicyclic 2,4-diaminopyrimidine inhibitor of Streptococcus suis dihydrofolate reductase” (PeerJ, 2021).
± gives the standard deviation.

The compounds below were run on Streptococcus suis HE06 (assay: percent growth relative to DMSO control; higher = less growth inhibition). Conditions: 10 µM; incubation time 18 h.
Procedure: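 CLSI broth microdilution: 5x10^4 CFU of Streptococcus suis (strain P1/7 or HE06) incubated with 10 µM Pathogen Box compound in cation-adjusted Mueller Hinton broth, 37 °C, 5% CO2, 18 h. Growth read as OD600 and expressed as percent of the DMSO-treated control (100%); mean ± SD of three independent experiments.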

SMILES	percent growth
O=C(C1CCN(c2cc(-n3cccc3)ncn2)CC1)N1CCc2ccccc2C1	106 ± 15%
O=C(NCc1ccco1)N1CCN(Cc2ccc(Cl)s2)CC1	97.2 ± 4.8%
Clc1ccc(Cl)c(CO[C@H]2CCCC[C@@H]2n2ccnc2)c1	26.2 ± 40%
CC(C)c1ncc(-c2ccncc2)c([C@H]2CC[C@H](CNC(=O)c3cccnc3)CC2)n1	82.4 ± 8.9%
O=C(NCc1cc(Cl)cc(Cl)c1)c1c(C(F)(F)F)nc2ccccn12	84.6 ± 3.8%
CC(C)C(C(=O)Nc1ccc(S(=O)(=O)N(C)C)cc1)c1ccc(Cl)cc1 (centres undefined)	110 ± 24%
CC(C)(C)C(=O)N(CCCCCCN1C[C@H](O)[C@@H](O)[C@H](O)[C@H]1CO)C1CCCCCC1	122 ± 27%
CNC(=O)CNc1nc(-c2ccccn2)nc2scc(-c3ccccc3)c12	87.1 ± 13%
CCN(CC)CCCCCCNc1cc(OC)cc2c(C)ccnc12	81.6 ± 14%
COc1cccc2c(C)nc(N=C(N)N)nc12	57.7 ± 22%
Cc1nc(-c2ccccn2)nc(N(C)CCc2ccccc2)c1Cl	9.53 ± 8.4%
CCCn1c(CNc2ccccc2O)nc2ccccc21	62.6 ± 7.6%
O=C(C1CCN(c2nnc(-n3cccc3)s2)CC1)N1CCC(Cc2ccccc2)CC1	120 ± 18%
COc1ccc(-c2cnc3ccc(NCc4ccc(S(N)(=O)=O)cc4)nn23)cn1	85.1 ± 6.3%
CN1CCN(S(=O)(=O)c2ccc(-c3ccc4c(Nc5ccc6nn[nH]c6c5)ccnc4c3)cc2)CC1	103 ± 42%
c1ccc(-c2nc(NC3CCCCC3)cc(C3CC3)n2)nc1	7.51 ± 12%
COc1ccc(-c2cncc3ccc(C(=O)NCCCn4ccnc4)nc23)cc1	103 ± 28%
CS(=O)(=O)N1CCC(Cn2nc(Cc3cccc4ccccc34)c3c(N)ncnc32)CC1	91.3 ± 29%
CCc1ccc(S(=O)(=O)Nc2cc(CN3CCN(CCC(C)C)CC3)ccc2C)cc1	95.7 ± 12%
O=C(Nc1ccc2c(c1)B(O)OC2)c1ccccc1C(F)(F)F	88.2 ± 15%
CC(C)(C)OC(=O)N1CCC(Cn2nc(-c3cnc4ccccc4c3)c3c(N)ncnc32)CC1	88.2 ± 27%
CCCCc1ccc(NC(=O)Nc2ccc(O[C@H]3CCCC[C@@H]3N(C)c3ccccc3)c(F)c2)cc1	77.8 ± 26%
CCn1cnc2c(Nc3cc(F)cc(F)c3)nc(C#N)nc21	116 ± 30%
COc1ccc(CN2CCOc3ccc(C(C)(O)CN(C)C)cc3C2)cc1C (centres undefined)	103 ± 14%
